Results reported in PubChem BioAssay (NCI).
About 83,000 compounds went through this panel and 20% of them were active in at least one assay; those are over-represented in the sample as a whole.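 Interpretation: 100, growth as untreated; towards 0, rising growth inhibition; 0, no net growth; 0 to -100, cell death. Compounds scoring below 10 were considered active.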 Values without a mark were called inactive. The source made the active and inactive calls.

Columns and labels:
Test in all cases: NCI-60 one-dose screen, 48 h (100 = growth as untreated, 0 = no growth, -100 = all killed)
Conditions in all cases: 10 µM unless noted
T-47D breast = tested on: T-47D breast
BT-549 breast = tested on: BT-549 breast
MDA-MB-435 melanoma = tested on: MDA-MB-435 melanoma
SW-620 colon = tested on: SW-620 colon
MCF7 breast = tested on: MCF7 breast
HCT-116 colon = tested on: HCT-116 colon
HCC-2998 colon = tested on: HCC-2998 colon
KM12 colon = tested on: KM12 colon

| Structure (SMILES) | growth (T-47D breast) | growth (BT-549 breast) | growth (MDA-MB-435 melanoma) | growth (SW-620 colon) | growth (MCF7 breast) | growth (HCT-116 colon) | growth (HCC-2998 colon) | growth (KM12 colon) |
| --- | --- | --- | --- | --- | --- | --- | --- | --- |
| COC12C=C/C(=C(/C(=O)OCc3cncnc3)C(=O)CCCCCCCCC3(OC)C=C/C(=C(/C(=O)OCc4cncnc4)C(=O)CCCCCCCC1)O3)O2 | 10.2% | -10.2% (active) | -49.8% (active) | 4.94% (active) | 3.84% (active) | -63.8% (active) | -77.5% (active) | -89.2% (active) |
| CCN(CCNc1ccc(C)c2sc3cc(Cl)ccc3c(=O)c12)CC(C)(C)O | 69.5% | 84.9% | 35.2% | 82.2% | 58.5% | 50.6% | 39.6% | 40.5% |
| O=C(Nc1ccccc1O)c1ccc(CNc2ccnc(C(F)(F)F)c2)cc1 | 32.1% | 47.4% | 45.3% | 72.8% | 50.1% | 42.2% | 99.6% | 62.6% |
| COc1ccc2c(c1)c(-c1nc(-c3ccc4ccccc4c3)cs1)cn2C | 58% | 89% | 70.1% | 73.4% | 30.8% | 87.9% | 99.5% | 67.4% |
| COc1cc2c(c(OC)c1OC)C(=O)CC(c1cccc(C(=O)Nc3ccc(C#N)cc3)c1)O2 (centres undefined) | 9.48% (active) | 33% | 63% | 97.8% | 48.7% | 56.2% | 98.2% | 79.1% |
| CC[C@@H](C(=O)[C@@H](C)[C@@H](O)[C@H](C)[C@@H]1O[C@@H]([C@@H](CC)C(=O)ONC(=O)c2ccccc2O)CC[C@@H]1C)C1O[C@]2(C=CC(=O)[C@]3(CC[C@@](C)([C@H]4CC[C@](O)(CC)[C@H](C)O4)O3)O2)[C@H](C)C[C@@H]1C (some centres undefined) | 12.4% | 36.2% | 63% | 40.8% | 17.8% | 36.7% | 58.7% | 51.3% |
| CC1=Nc2cnc(Nc3ccc(N4CCCCC4)cc3)nc2Nc2ccccc21 | 46.9% | 42.5% | 89.7% | 96% | 72.5% | 59% | 106% | 54.9% |
| O=C1/C(=C/c2c[nH]c(=O)[nH]c2=O)SC(=S)N1Cc1ccccc1 | 108% | 107% | 100% | 98.7% | 89.4% | 103% | 101% | 101% |
| CCOC(=O)c1cnn(CC(C)O)c1NC(=O)NCc1cccc(F)c1 (centres undefined) | 100% | 101% | 107% | 102% | 104% | 84% | 94.9% | 106% |
| Cc1cc(NCCCNc2ccnc3cc(Cl)ccc23)nc(Nc2ccc(C(=O)N3CCCCC3)cc2)n1 | -32.8% (active) | 69.8% | -72.5% (active) | -0.272% (active) | 6.95% (active) | -38.3% (active) | 0.124% (active) | 26.1% |
| Fc1ccc2[nH]cc(-c3nc(-c4c[nH]c5c(Cl)nccc45)cs3)c2c1 | 35.1% | 75.1% | 60.4% | 2.51% (active) | 45.8% | 39.6% | 56.2% | 33.2% |
| Ic1ccc(Nc2nc3nonc3nc2Nc2ccc(I)cc2)cc1 | -9.49% (active) | -21.7% (active) | 6.04% (active) | 13.8% | 3.42% (active) | 0.308% (active) | 8.32% (active) | 7.87% (active) |
| Cc1sc2nc(NCCN)[nH]c(=O)c2c1C | 95% | 94.3% | 84.9% | 95.5% | 89.6% | 97.8% | 101% | 84.3% |
| Cc1c2ccccc2nc2cc3c(cc12)[C@H]1CC[C@]2(C)C(=O)CC[C@H]2[C@@H]1CC3 | 103% | 96% | 95.6% | 99.8% | 115% | 90.2% | 109% | 95.4% |
| O=C(/C=C/c1ccccc1)c1ccc(-n2cc(CN3CCN(c4cc5c(cc4F)c(=O)c(C(=O)O)cn5C4CC4)CC3)nn2)cc1 | 92.9% | 76.7% | 79.5% | 83.7% | 58.2% | 6.95% (active) | 88.3% | 73.7% |
| O=C(Nc1ccc(Nc2ccncc2)cc1)c1ccc(Nc2ccnc3ccc([N+](=O)[O-])cc23)cc1 | 122% | 107% | 104% | 105% | 91.9% | 97% | 76.7% | 90.1% |
| COc1cc(OC)c2c(=O)c3c(CC=C(C)C)cc(OC)c(O)c3oc2c1 | 57.7% | 77.5% | 53.9% | 99.7% | 78.5% | 81.6% | 106% | 66.4% |
| CC(C)C1C2=C(NCCN1C(=O)c1ccncc1)C(C)(C)N(Cc1ccccc1)C2=O (centres undefined) | 103% | 104% | 104% | 105% | 95.5% | 92.8% | 100% | 97.6% |
| Clc1ccc(-c2nc(C(Cl)Cl)nc3cc(-c4ccccc4)nn23)cc1 | 55.3% | 89% | 37.9% | -5.43% (active) | 24.8% | 23.1% | -53.7% (active) | 3.35% (active) |
| O=c1cc(CNc2cc(F)cc(F)c2)c2ccc(I)cc2[nH]1 | 35.8% | 54.8% | -28.1% (active) | 19.1% | 21.9% | 26.4% | 64.6% | 24.1% |
| CSc1nc2ccc(C)cc2cc1/C=C1/C=C(c2ccccc2)NC1=O | -0.11% (active) | 76% | 30.9% | 34.9% | 48.1% | 9.26% (active) | 83.4% | 70.4% |
| Cc1ccc(NC(=O)c2cc3ccccc3cc2O)c(C)c1 | 97.2% | 75.9% | 72.5% | 78.1% | 92.7% | 75.8% | 96.7% | 83.1% |
| CN1CCN(c2ccc(NC3=CC(=O)c4ncncc4C3=O)cc2)CC1 | -48.2% (active) | -90.9% (active) | -90.3% (active) | -64.1% (active) | -64.3% (active) | -53.6% (active) | -78.2% (active) | -75.9% (active) |
| Oc1nc(NCc2ccccc2)sc1/C=C1\C=Nc2ncccc21 | 63.6% | 42.7% | 74.2% | 44.5% | 42% | 24.3% | 102% | 55% |
| COc1cc(-c2ccc[nH]2)[nH]c1/C=C1\N=C(C)C(CC(=O)OCC(C)(C)C)=C1C | -58.7% (active) | -87.7% (active) | -81.9% (active) | -64.6% (active) | -74.1% (active) | -90.4% (active) | -81.4% (active) | -90% (active) |
| CC1=C2[C@@H](CC1)[C@]1(C)O[C@@](C3CCNCC3)(C[C@H]1OC(=O)CO)[C@H]2OC(=O)/C=C/c1ccccc1 | 62.6% | 81.7% | 88.6% | 93.6% | 74.2% | 74.5% | 99% | 97.6% |
| CC(=O)c1c(Nc2cccc(F)c2)[nH]c2c(Cl)cc(Cl)c(Cl)c2c1=O | -11.1% (active) | 8.92% (active) | 2.08% (active) | 9.59% (active) | 2.73% (active) | 5.08% (active) | 10.7% | 4.18% (active) |
| Oc1c(CN2CCC(N3CCOCC3)CC2)cc(Cc2cc(CN3CCC(N4CCOCC4)CC3)c(O)c3ncccc23)c2cccnc12 | 21.5% | 33.5% | 20.3% | 28.2% | 5.06% (active) | 11.5% | 0.162% (active) | 17.1% |
